The whole screen tested about 390,000 compounds, of which about 55 (0.01%) were called active. Only a sample is shown. Unmarked numbers belong to inactive results. Calls follow the shape of the dose curve; as a rule, active = well fitted inhibition curve with a large enough effect; inconclusive = small, poorly fitted or top-dose-only effect; inactive = no such curve, though single readings can be large or run the other way.
These molecules were tested against Thioredoxin reductase 1, cytoplasmic (Rattus norvegicus) (UniProt O89049) (assay: qHTS Assay for Substrates of Mammalian Selenoprotein Thioredoxin Reductase 1 (TrxR1): qHTS). Conditions: purified TrxR1 substrate turnover, NADPH consumption readout; series mostly up to 114 µM; activity change, negative = substrate turnover: at the top concentration.
From the text: The selenoprotein thioredoxin reductase (TrxR; EC 1.8.1.9) is a FAD containing homodimeric pyridine nucleotide-disulfide oxidoreductase with many cellular roles. Together with NADPH and its prime substrate thioredoxin (Trx), the enzyme forms the core of the Trx system. The mammalian Trx system exerts a wide spectrum of functions including redox regulation, antioxidant defense, regulation of transcription factors as well as support of cell growth and replication. Many of these functions involve the reduction of Trx, which may subsequently reduce a number of different substrates including ribonucleotide reductase, peroxiredoxins or NFkB. Mammalian TrxR itself also has a broad substrate specificity, reducing both protein and non-protein substrates, including low molecular weight compounds such as dehydroascorbate, lipoic acid, ubiquinone, and juglone. In addition, several drugs in clinical use for anticancer treatment are indeed known to target TrxR1.
This BioAssay is a validation of an NADPH fluorescence-based, dual-purpose qHTS rTrxR1 assay designed to find potential inhibitors and substrates of rTrxR1. For this particular BioAssay, actives are potential substrate. See related BioAssay for inhibition data deposition.
NIH Molecular Libraries Probe Production Network [MLPCN]
NIH Chemical Genomics Center [NCGC]
Assay Provider: Elias Arner, Karolinska Institute
Assay protocol: 2 uL of reagents (buffer in column 4 as negative control and 90 nM rTrxR1 in columns 1-3 and 5-48) were dispensed into Greiner black solid-bottom 1,536-well assay plates, followed by 1 uL of NADPH (400 uM final concentration) to each well. The plates were centrifuged at 1000 rpm for 15 seconds and subsequently incubated for 5 min at room temperature (~22 deg C) to allow for rTrxR1 reduction. Compounds (23 nL) were then transferred via Kalypsys pin tool equipped with 1536-pin array (10 nL slotted pins, V&P Scientific, San Diego, CA). In addition, a duplicate 2-fold serial dilution of the control compounds auranofin, a known gold-based TrxR1 inhibitor, and juglone (5-hydroxy-1,4-naphthoquinone), a natural TrxR1 substrate, were pin-transferred to columns 2 and 3, respectively. After incubation for 15 min at room temperature (~22 deg C), 1 uL of selenite (400 uM final concentration) were dispensed to each well. The plate was immediately transferred to a ViewLux high-throughput CCD imager (PerkinElmer), wherein kinetic measurements of NADPH fluorescence (Ex 340 nm, Em 450 nm) were acquired (8 minute kinetic read, see Table 1). Read 1 was utilized to assess the capacity of a compound to serve as an rTrxR1 substrate, i.e. a decrease in NADPH fluorescence compared to the no-compound background is an indication of a substrate behavior for that particular compound. For inhibitory activity of a compound, delta values, computed as the difference in fluorescence intensity between the first and last reads of an 8-minute time kinetic window, were used. All reagents were diluted in an assay buffer consisting of 50 mM Tris-HCl, pH 7.5, 2 mM EDTA, and 0.01% Tween-20.
Throughout the screen, reagent bottle and all liquid lines were made light-tight to minimize reagent degradation. All screening operations were performed on a fully integrated robotic system (Kalypsys, San Diego, CA) containing one RX-130 and two RX-90 anthropomorphic robotic arms (Staubli, Duncan, SC). Library plates were screened starting from the lowest and proceeding to the highest concentration, and a 'double-pinning' step of the highest concentration was required to access higher concentrations of compounds. Vehicle-only plates, with DMSO being pin-transferred to the columns 5-48, were inserted uniformly at the beginning and the end of each library in order to monitor and record any shifts in the background, which can be affected by reagent dispensers or loss in enzyme activity over time. […]
% is scaled to controls: 0 for no effect and ±100 for the full control effect.
Also: nearly all actives have a fitted effect of over 50% in size.

Sequence of Thioredoxin reductase 1, cytoplasmic (Rattus norvegicus) (O89049 whole entry, looked up): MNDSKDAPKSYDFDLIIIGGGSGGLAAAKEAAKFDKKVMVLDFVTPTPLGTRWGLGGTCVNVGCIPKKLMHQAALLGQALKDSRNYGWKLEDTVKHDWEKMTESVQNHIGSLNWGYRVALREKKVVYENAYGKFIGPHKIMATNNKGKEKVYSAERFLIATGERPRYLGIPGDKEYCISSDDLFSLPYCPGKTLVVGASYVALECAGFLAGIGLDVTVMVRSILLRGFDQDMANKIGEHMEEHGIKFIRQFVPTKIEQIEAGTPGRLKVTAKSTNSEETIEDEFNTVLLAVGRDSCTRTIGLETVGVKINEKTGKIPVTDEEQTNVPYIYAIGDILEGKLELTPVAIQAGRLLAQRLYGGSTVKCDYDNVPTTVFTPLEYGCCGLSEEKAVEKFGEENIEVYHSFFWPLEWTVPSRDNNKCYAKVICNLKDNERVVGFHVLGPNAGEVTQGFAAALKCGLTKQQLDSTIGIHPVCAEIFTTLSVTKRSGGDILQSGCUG

| SMILES | activity change, negative = substrate turnover |
| --- | --- |
| CC1(C)CCc2cc(S(=O)(=O)N3CCN(c4nc(-c5cccs5)nc5ccccc45)CC3)ccc2O1 | 2.89% |
| C=C1C=C(C)n2ncc(C(=O)Nc3ccccc3O)c2N1 | 1.54% |
| COC(=O)C1=C(C(=O)OC)[C@@H]2N(Cc3ccccc3)c3ccccc3[C@@]23C[C@@H](C(=O)OC)N(S(=O)(=O)c2ccc(C(F)(F)F)cc2)C3=N1 | -10.9% |
| CCOc1ccc(N2CC(C)Cn3c2nc2c3c(=O)n(Cc3c(F)cccc3Cl)c(=O)n2C)cc1 (stereo unspecified) | -1.89% |
| C=C1C=C(C(F)F)n2ncc(C(=O)NCCc3ccccc3OC)c2N1 | -2.11% |
| Cc1ccc(NC(=O)C(Cc2ccccc2)NS(=O)(=O)c2ccc3c(c2)oc(=O)n3C)cc1C (stereo unspecified) | -0.578% |
| CCOc1ccc(Nc2ncnc3scc(-c4ccc(OC)cc4)c23)cc1 | 3.1% [at 57.1 µM] |
| COc1cccc(CNCCSc2nnnn2C)c1OCc1ccccc1Cl | 8.42% [at 11.4 µM] |
| Cc1ccc(Cn2cnc3c(cnn3C(C)(C)C)c2=O)c(F)c1 | 1.87% |
| COc1cc(C(=O)Nc2ccc(OCc3cc(=O)n4ccc(C)cc4n3)cc2)cc(OC)c1OC | 8.56% [at 57.1 µM] |
| CC1CCCN(c2nc3c(S(=O)(=O)c4ccc(C(C)C)cc4)nnn3c3ccsc23)C1 (stereo unspecified) | 29.8% |
| Cc1[nH]c2ccccc2c1C(=O)C(=O)N(C)c1ccccc1 | 1.64% |
| CN(CC(=O)Nc1ccccc1F)S(=O)(=O)c1ccc2c(c1)c(=O)n(C)c(=O)n2C | 7.12% |
| COc1ccccc1CNC(=O)C(=O)NCC(c1ccco1)S(=O)(=O)c1ccc(F)cc1 (stereo unspecified) | -4.27% [at 57.1 µM] |
| CCOc1ccccc1CNC(=O)C1CCCN(S(=O)(=O)c2ccc3c(ccn3C)c2)C1 (stereo unspecified) | 6.22% [at 57.1 µM] |
| CN(Cc1ccccc1)c1ccc(/C=C/c2ccnc3ccccc23)cc1 | -8.75% |
| Oc1ccccc1-c1nc(/C=C/c2ccc(F)cc2)no1 | 6.31% |
| CC(C)Cn1c(-c2ccc(S(=O)(=O)N3CCOCC3)cc2)csc1=Nc1cc(Cl)ccc1Cl | 3.11% |
| COc1cc(OC)c(OC)cc1/C=C1\C=Cc2ccccc21 | 6.44% [at 0.0914 µM] |
| Cc1cccc(C(=O)N2CCc3cc(CNC(=O)Cc4ccc(F)cc4)ccc32)c1 | -5.32% [at 57.1 µM] |
| Cc1nnc(SCC(=O)NCc2ccccc2Cl)c2nn(-c3ccccc3)c(C)c12 | -2.94% |
| Brc1cccc[n+]1Cc1cccc(C[n+]2ccccc2Br)c1 | -9.86% |
| COc1cc2[nH]c(=O)n(Cc3ccc(C(=O)NCc4ccc(C)cc4)cc3)c(=O)c2cc1OC | 3.98% [at 2.29 µM] |
| CN(C)c1ccc(/C=N\Nc2ccc([N+](=O)[O-])cc2[N+](=O)[O-])cc1Cl | -5.6% |
| COc1cc2nc(Cl)nc(NC3CC3)c2cc1OC | -7.58% |
| Cc1nnc(C)n1-c1ccc(C(=O)Nc2cccc(Br)c2)cc1 | 0.591% [at 57.1 µM] |

| SMILES | activity change, negative = substrate turnover |
| --- | --- |
| Cc1ccc(C=O)cc1Cl | 7.59% |
| Cc1ccc(-c2nnc3ccc(SCC(N)=O)nn23)cc1 | 11.6% |
| CN(C)c1ccc(C=Nc2ccc(/C=C/c3ccnc4ccccc34)cc2)cc1 | -26.7% |
| Cc1nnc(NCc2ccccc2)c2c1nnn2Cc1ccc(F)cc1 | -11.2% |
| CN(C)c1ccc(/C=C/c2sc3ccccc3[n+]2CCCCBr)cc1 | -1.1% |
| CC(C)(C(=O)NO)c1ccccc1 | 7.41% |
| O=C1O/C(=C\c2ccc(O)cc2)C(O)=C1c1ccc(O)cc1 | -5.92% |
| NC1CCN(O)C1=O (stereo unspecified) | 6.14% [at 57.1 µM] |
| C=COC(=O)N1CCN(/[N+]([O-])=N/Oc2ccc([N+](=O)[O-])cc2[N+](=O)[O-])CC1 | 10.5% [at 0.457 µM] |
| O=C(O)c1c(Br)c(Br)c(Br)c(Br)c1C1c2ccc(O)cc2Oc2cc(O)ccc21 | -0.493% |
| O=C(NCCCO)C(=O)Nc1c2c(nn1-c1ccc(F)cc1)CSC2 | -2.34% [at 57.1 µM] |
| C(=Nc1ccc(/C=C/c2ccnc3ccccc23)cc1)c1cc2c3c(c1)CCCN3CCC2 | -2.53% |
| Cc1ccc2nc3c(cc(C(=O)NC4CCCCC4)c(=N)n3C(C)C)c(=O)n2c1 | 203% |
| Cc1ccc(CN(C(=O)COc2ccc(Cl)cc2C)C2CCS(=O)(=O)C2)o1 (stereo unspecified) | -0.557% |
| CCOc1n[nH]c(-c2ccccc2)n1 | -11% |
| COc1ccc(CCNC(=O)CCCCn2c(=O)c3ccccc3n(Cc3ccccc3C)c2=O)cc1OC | -7.44% |
| CS(=O)c1ccc(/C=C2\C=Cc3ccccc32)cc1 (stereo unspecified) | 1.35% [at 0.0914 µM] |
| COc1ccccc1NC(=O)C1=C(C)Nc2ncnn2C1c1sccc1C (stereo unspecified) | 3.43% [at 57.1 µM] |
| Cc1ccc(C2C=C(c3ccc(Cl)cc3)Nc3nc(NC(=O)CCC(=O)O)nn32)cc1 (stereo unspecified) | 19% [at 57.1 µM] |
| C/C=C/NNC(=O)Cc1ccc(OC)cc1 | 4.71% |
| CCOC(=O)c1ccc(NC(=O)CCS(=O)(=O)c2ccc3c(c2)oc(=O)n3C)cc1 | 2.83% |
| COCCCNC(=O)c1ccc(NC(=O)c2nsc3ccccc23)cc1 | 1.31% [at 57.1 µM] |
| CC1(C)C=Cc2c(ccc(C(=O)/C=C/c3ccccc3)c2O)O1 | 6.76% |
| CCN(CC)/[N+]([O-])=N/OCOC(=O)Cc1c(C)n(C(=O)c2ccc(Cl)cc2)c2ccc(OC)cc12 | 12.6% [at 0.457 µM] |
| CC(=O)/C(C)=N/O | 3.07% [at 57.1 µM] |

— PubChem BioAssay AID588456 (National Center for Advancing Translational Sciences (NCATS), 2011)
